40 compounds from PubChem BioAssay (NCI) can be followed below.

About 83,000 compounds went through this panel and 20% of them were active in at least one assay; those are over-represented in the sample as a whole.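 Activity criterion: percent growth below 10, measured after cells in 96-well plates were exposed to a single compound concentration for 48 hours.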 A number with no mark means an inactive call. Active and inactive are the calls of the source.

For the assay, the system named is RPMI-8226 leukemia. The assay is described as follows: NCI-60 one-dose screen, 48 h (100 = growth as untreated, 0 = no growth, -100 = all killed). To be noted: 10 µM unless noted. The procedure:
Growth inhibition of the RPMI-8226 human tumor cell line is measured as a screen for anti-cancer activity. Cells are grown in 96 well plates and exposed to the test compound for 48 hours. Compounds are tested at a single concentration, which is 10^-5 M for most compounds. The reported endpoint is percent growth (GI% or GIPRCNT), where numbers from 0 - 100% represent growth inhibition, and numbers from -100% - 0 represent cell death. For example, a value of 40 represents 60% growth inhibition. A value of 0 means no net growth occurred over the course of the experiment. A value of -40 indicates 40% of cells at the beginning of the experiment died by the end of the experiment. A value of -100 means all cells are dead at the end of the experiment.
NCI-60 Human Tumor Cell Lines Screen was performed using the standard one-dose NCI protocol, which is described in more detail at https://dtp.cancer.gov/discovery_development/nci-60/default.htm.
Compounds with GIPRCNT values below 10 were considered active. Activity score was based on GIPRCNT using the following formula: […]
Score is 0 for GIPRCNT values of 100 or above, 50 for GIPRCNT values of 0, and 100 for GIPRCNT values of -100.
With `Nc1ccc(N)c2c1Oc1ccccc1O2`, the growth was 81%.

`CC1(C)N=C(N)N=C(N)N1c1cccc(C(=O)Nc2cccc(S(=O)(=O)F)c2)c1`: the growth is 95.5%. In the case of `C[C@]12CCC(=O)CC1CC[C@@H]1C2CC[C@@]2(C)C1CC[C@@H]2OC(=O)CC[Se][Se]CCC(=O)O[C@H]1CCC2[C@@H]3CCC4CC(=O)CC[C@]4(C)C3CC[C@@]21C` (stereo not given in full) it was 93.6%; in that of `Oc1ccc(O)c2c1C1(Cl)C(Cl)=C(Cl)C2(Cl)C1(Cl)Cl`, 64%. In the case of `CCC[CH2][Sn]([CH2]CCC)([CH2]CCC)[O]C(=O)c1ccc(Cl)cc1Cl` it was -29.7% (active). In the case of `CC(=O)O[C@H]1CCC2C3CCC4=C/C(=N/O)CCC4(C)C3CCC21C` (stereo not given in full) it was 89.4%; in that of `O=C(/C=C/c1ccccc1)N[C@@H](CO)Cc1cnc[nH]1`, 98%. For `CCC(C)/C=C(C)/C=C/C(=O)c1c(O)c(-c2ccc(O)cc2)c[nH]c1=O` (stereo not given), the growth was 41.6%. Consider `[Br][Pb]([c]1ccccc1)([c]1ccccc1)[c]1ccccc1`, for which the growth was -29.8% (active). Under `COc1ccc(C(=O)c2ccc([As]=O)cc2)cc1` (stereo not given) stands -24% (active); under `CC(C)N=C(NC(C)C)N1CC1`, 121%; under `ClCCN(CCCl)c1ccc(C=NCCc2c[nH]c3ccccc23)cc1`, 85.6%. `CC1(C)N=C(N)N=C(N)N1c1ccc(CCCCc2ccc(Cl)cc2S(=O)(=O)F)c(Cl)c1`: the growth was 17.8%.

For the compound `CNC(=O)O/N=C(/C)c1ccc(Cl)cc1`, the growth is 96.3%. Consider `NC(=O)NC(=O)CI`, for which the growth was 91.3%.

As for `CCOc1cc(C=C(C#N)C#N)cc(Br)c1O`, the growth was 105%. In the case of `CNc1ccc(C(=O)CC(O)CCC(C)C2OC(=O)CC(O)CC(=O)CC(O)CC(O)CC(O)CC(O)CC3(O)CC(O)C(C(=O)OC)C(CC(O[C@@H]4O[C@H](C)[C@@H](O)[C@H](N)[C@@H]4O)/C=C/C=C/C=C/C=C/C=C/C=C/C=C/C2C)O3)cc1` (stereo not given in full) it was 18.3%; in that of `COc1c(O)c2c3c(c1OC)-c1ccccc1CC3N(C)CC2` (stereo not given), 102%.

With `O=C(CCCN1CCC2(CC1)C(=O)NCN2c1ccc(F)cc1)c1ccc(F)cc1`, the growth was 101%. Under `O=C(NCCNC(=O)c1ccc([As](O)O)cc1)c1ccc([As](O)O)cc1` stands 114%.

`C=CCC1(CC)C(=O)NC(=S)NC1=O`: the growth was 103%.

In the case of `CC(=O)[O][Hg][c]1nc2c(c(=O)n(C)c(=O)n2C)n1C`, the growth is 102%.

With `CC(C)(C)NCC(O)c1ccccc1Cl` (stereo not given), the growth was 6.19% (active). With `O=C1NC(=O)C(O)(C2(O)C(=O)NC(=O)NC2=O)C(=O)N1`, the growth is 75.6%. As to `n1nc(-c2nonc2-c2nn[nH]n2)n[nH]1`, the growth is 96.5%. Turning to `N#C[Se]CCCNS(=O)(=O)C1CC2C=CC1C2` (stereo not given), the growth was -29.5% (active).

In the case of `O=C(CCc1ccco1)NC1CCN(CC2(c3ccc(Cl)cc3)CCC2)CC1`, the growth was -5.13% (active).

Take `COc1cc2c(cc1OC)CN(C)C(C)C2` (stereo not given): the growth is 105%. In the case of `CCCCCCCC(=O)OCC/C=C/C1OC1C1OC(=O)/C=C\C=C\c2nc(oc2C)/C=C(/C)CCC2OC2C1OC(=O)NC(C)=O` (stereo not given), the growth is -55.7% (active). Regarding `CC12CCC(=O)C=C1CCC1C2CCC2(C)C(C(=O)COC(=O)Cc3ccc(N(CCCl)CCCl)cc3)CCC12` (stereo not given), the growth was 46.4%. For `C/C(=C\C(=O)O[C@H]1[C@@H]2[C@H](C)CC[C@H]2[C@]2(C)O[C@@]1(C1CCCCC1)C[C@H]2OC(=O)CO)c1ccccc1`, the growth was -28.7% (active). Under `Cc1ccc(N)cc1[As]=[As]c1cc(N)ccc1C` (stereo not given) stands -40.2% (active); under `c1ccc([As]=[As]c2ccccc2)cc1` (stereo not given), -47.4% (active); under `NC(Cc1ccc2c(c1)OCO2)c1ccc2c(c1)OCO2` (stereo not given), 96.3%. Under `CNC(C)Cc1ccccc1` (stereo not given) (tested in a mixture with another compound) stands 90.4%. Turning to `O=C1NC(=O)C(=Cc2cn(Cc3ccccc3)c3ccccc23)C(=O)N1`, the growth is 75.7%. As for `CC1(C)N=C(N)N=C(N)N1c1ccc(CNC(=O)Nc2ccc(S(=O)(=O)F)c(Cl)c2)c(Cl)c1`, the growth was 27.6%. As to `C[As](=O)(O)c1ccc(C(=O)O)cc1`, the growth was 101%. For the compound `CCN(CC)c1ccc(C=C2C(=O)NC(=S)NC2=O)cc1`, the growth was -18.9% (active). Under `CO[C@@H](c1ccccc1Cl)[C@H](C)OC(N)=O` stands 110%.
